Several values for one entry are separate records, joined by “and”; a condition that tells them apart may be missing. Identical values can stand only once. The campaign covered roughly 420,000 compounds. About 64,000 (15%) were called active. Not shown: some 27% with an inconclusive outcome. Not all results are given here. A number with no mark means an inactive call. The call rests on the fitted dose curve; in most records, active means well fitted inhibition curve with a large enough effect; inconclusive means small, poorly fitted or top-dose-only effect; inactive means flat fitted curve, though single readings scatter.
Assay: qHTS for Inhibitors of human tyrosyl-DNA phosphodiesterase 1 (TDP1): qHTS in cells in absence of CPT; further: nearly all actives have a fitted effect of over 55% in size
Settings: DT40 Tdp1-/- hTDP1 cells, no CPT, ATP luminescence, 48 h; activity change, negative = growth inhibition: at 46.2 µM (top of the series)
How it was run: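 Stably hTDP1-transfected Tdp1-null chicken DT40 cells were treated with library compounds minus camptothecin and grown for at least 48 hr at 37 °C, after which cellular ATP was quantified by luminescence.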
On the % scale 0 is the no-effect control and ±100 the full control effect; potency means the concentration at half of the fitted maximal effect.

Compound	activity change, negative = growth inhibition [%]	Potency
O=[N+]([O-])c1ccc2[nH]c3c(c2c1)CCCC3O (configuration not stated)	-21.5	
COc1ccc(-c2ccc3[nH]c4c(c3c2)CCN2C[C@H]3[C@H](C)ON(C)[C@H]3C[C@@H]42)cc1		20.6 µM (active)
O=C(Nn1cnnc1)c1ccc([N+](=O)[O-])cc1	-4.36	
CC(Sc1nncs1)C(=O)NCc1ccc2c(c1)OCO2 (configuration not stated)	-15.6	
O=C(O)CSc1nccc2ccccc12	-14.4	
Fc1ccc(CNc2nc3ccccc3n3nnnc23)cc1	-27.9	
N#Cc1cccc(CSc2nnc(CCCO)n2-c2ccccc2)c1	-6.18	
O=C(c1cccc([N+](=O)[O-])c1)N1CCN(C(=O)c2ccco2)CC1	-8.93	
Cc1c(CNC2CCCCC2)c(C(=O)O)c(C)n1Cc1cccc(Cl)c1	-25.1	
COc1cc(OC)nc(N/N=C(\c2ccccc2)c2ccncc2)n1	-24.4	
Cc1cc(N2CCN(C)CC2)nc2ccc(NC(=S)N3CCOCC3)cc12	-13.7	
C[C@H](CO)N1C[C@H](C)[C@@H](CN(C)C(=O)C2CCCCC2)OCc2cnnn2CCCC1=O	-21.8	
CCOn1c(=O)c(=O)n(O)c2ccccc21	6.1	
Cc1ccc(-c2cc(C(=O)Nc3nn[nH]n3)c3ccccc3n2)c(C)c1	1.44	
Cc1nn(Cc2ccc(F)cc2)c(C)c1NC(=O)c1noc2c1CCc1ccccc1-2		18.4 µM (active) and 16.4 µM (active)
NS(=O)(=O)c1ccc(NC(=S)NC(=O)c2cccnc2)cc1	-5.24	
COc1cc(C(=O)N2CCN(C)CC2)cc(OC)c1OC	9.62	
CCCN(CCC)S(=O)(=O)c1ccc(C(=O)Nc2sc3c(c2C(=O)OC)CCN(CC)C3)cc1		20.6 µM (active)
Cc1cccc(NC(=O)C2CCN(S(=O)(=O)c3c(C)noc3/C=C/c3ccco3)CC2)c1		20.6 µM (active)

Compound	activity change, negative = growth inhibition [%]	Potency
COc1cccc(/C=C2\SC(=N)N(c3ccc(F)cc3)C2=O)c1	-22.3	
Cc1ccc(C(=O)NNc2ncnc3ccccc23)cc1	-11.2	
O=C(CN1C(=O)NC2(CCCCCC2)C1=O)NCc1cccs1	0.121	
O=C(CN1C(=O)C2C3C=CC(C3)C2C1=O)NCC1COc2ccccc2O1 (configuration not stated)	2.38	
COc1ccc(/C=C/c2c(-c3cccc(C)c3)oc3ccc(-c4ccc5c(c4)OCO5)cc23)cc1	-6.57	
CCOc1ccc(-c2nonc2NC(=O)c2oc3ccc(C)cc3c2C)cc1OCC	-16.5	
COc1ccc(C(=O)NCC(=O)N/N=C/c2ccc([N+](=O)[O-])s2)cc1OC		16.4 µM (active)
Cc1nn2c(=O)cc(COC(=O)c3cccc(NC(=O)COc4ccccc4Cl)c3)nc2s1	-2.4	
Cc1nn(Cc2ccccc2)c(C)c1NS(=O)(=O)c1ccccc1	-22.6	
CCOC(=O)c1cc2cc(OC)ccc2n1C1CCN(C)CC1		18.4 µM (active)
Cc1ccc2nc(-c3ccncc3)cc(C(=O)Nc3ccc4c(c3)OCCO4)c2c1		10.3 µM (active)
COc1ccc(C(=O)Nc2nncs2)c(OC)c1	-3.64	
Cc1ccnc(N2CCC(C(=O)NC3CCCCCC3)CC2)n1	-5.99	
COCCCNC(=O)C1CC(=O)N(CCc2ccccc2)C1 (configuration not stated)	-0.222	
CCCCNS(=O)(=O)c1ccc(S(=O)(=O)n2cnc3ccccc32)cc1	2.54	
Cc1cc(C)n2nc(C(=O)NC(C)(C)C)nc2n1	-2.42	
CCC(C)NC(=O)C1CCC(=O)N1Cc1ccc(C)cc1 (configuration not stated)	4.13	
CC(C)C(=O)Nc1c(O)c2ccccc2[nH]c1=O	-18.3	
CN1CCN(CC(O)COCc2ccc3c(c2)OCO3)CC1 (configuration not stated)	4.13	

Compound	activity change, negative = growth inhibition [%]	Potency
Clc1ccc(CN2CCCCCC2)cc1Cl	7.19	
Nn1c(SCC(=O)NC2CCCC2)nnc1-c1ccccc1F	-8.8	
Cc1noc(C)c1-c1nccc(N2CCOCC2)n1	-3.85	
CC[N+]1(CC)CC2=Cc3ccccc3CC2C1 (configuration not stated)	-19.9	
Cc1ccc(/C=N/NC(=O)CSc2nc3ccccc3o2)cc1		23.1 µM (active)
Cc1ccc(OCC(=O)Nc2ccc(-c3nnc(-c4ccco4)o3)cc2)cc1	-26.1	
c1ccc2c(c1)C(=NC1CCCCC1)NC2=NC1CCCCC1		14.6 µM (active)
O=C(NC1CC1)C1=C[C@H](c2coc3ccccc3c2=O)C[C@H](OCCCCO)O1		inactive
O=S(=O)(NCc1ccccc1)c1ccc(S(=O)(=O)N2CCCC2)cc1	-20.5	
O=C(COC(=O)c1ccccc1)Nc1ccccc1Sc1ccccc1	-7.36	
CC(C)C[C@@H]1COc2cc(N3CCC[C@@H]3CO)ccc2S(=O)(=O)N1	5.3	
CN(C)c1ccc(/C=N/Nc2cc(N3CCOCC3)nc(N3CCOCC3)n2)cc1	-4.47	
CCCn1nc(C(=O)N2CCCc3ccccc32)c2ccccc2c1=O		18.4 µM (active)
Cc1ccc(S(=O)(=O)NCCCn2ccnc2)cc1C(=O)NC(C)C	-5.17	
Cc1ccc(-c2onc(C)c2C)cc1S(=O)(=O)Nc1ccccn1	-25.3	
COc1ccc(C(=S)Nc2ccccc2)cc1	-15.9	
CCCOc1ccc(/C=N/NC(=O)C2CC2)c(OCCC)c1	-19.6	
O=C(NCc1ccccc1)c1ccc(CNc2c(N3CCCC3)c(=O)c2=O)cc1	6.59	
O=C1Nc2cc(Cl)c(Cl)cc2N(O)N1c1ccccc1Cl	2.71	
